The entries come from a sample that favours hits as a whole.
ALOX12 inh – Primary qHTS assay for inhibitors of human arachidonate 12S-lipoxygenase (ALOX12): Round 2; Polyunsaturated fatty acid lipoxygenase ALOX12 (Homo sapiens), P18054; purified 12hLO, xylenol orange hydroperoxide absorbance; Potency, µM (top dose mostly 108 µM), hits mostly inhibitors; 580,000 tested, 1.1% active
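Purified human 12hLO (150 nM final) in 25 mM Hepes, 0.01% Triton X-100, pH 7.0 was preincubated 15 min at room temperature with compound. Then 40 uM arachidonic acid was added, 30 min. Hydroperoxide was read by Fe-XO absorbance ratio 573/405 nm.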
DT40 TDP1 no CPT – qHTS for Inhibitors of human tyrosyl-DNA phosphodiesterase 1 (TDP1): qHTS in cells in absence of CPT | AID 686978, 2013 | 420,000 tested, 15% active | DT40 Tdp1-/- hTDP1 cells, no CPT, ATP luminescence, 48 h | Potency, µM (highest dose often 46.2 µM), actives largely listed as inhibitors; note: nearly all actives have a fitted effect of over 55% in size
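Growth of hTDP1-complemented DT40 Tdp1-knockout cells is measured by ATP luminescence after at least 48 hr compound exposure at 37 °C, with DMSO substituting for the 20 nM CPT used in the parallel screen.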
HT1080-NT tox – qHTS for induction of synthetic lethality in tumor cells producing 2HG: qHTS for the HT-1080-NT fibrosarcoma cell line. HT-1080-NT fibrosarcoma viability, CellTiter-Glo ATP luminescence, 48 h. Potency, µM (doses to about 46.1 µM), most hits filed as cytotoxic. 360,000 tested, 1.6% active. AID 686970, 2013;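 note: NT is the 2HG producing partner of a matched IDH1 knockdown line; nearly all actives have a fitted effect of over 55% in size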
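HT-1080-NT fibrosarcoma cells (2HG-overproducing), 750 cells/well in RPMI with 5% FBS, dosed after 2 h and incubated 48 h at 37C. CellTiter-Glo luminescence normalized to DMSO and no-cell wells; concentration-response curves fitted and classed.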
IL-1B inflam inh – qHTS for Inhibitors of Inflammasome Signaling: IL-1-beta AlphaLISA Primary Screen | THP-1 LPS/ATP IL-1B secretion, AlphaLISA, 16 h; active compounds read low | activity change, % at 57.5 µM | 360,000 tested, 4.7% active; in the data active = activity change below about -50%; inconclusive = mostly about -30% to -49%
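THP-1 cells pretreated 1 hr with compounds (up to 57.5 uM final), then stimulated with LPS (250 ng/mL final) plus ATP (1.25 mM final); secreted IL-1B measured by AlphaLISA after 16 hr, decreased signal indicating inhibition.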
DT40 TDP1 CPT – qHTS for Inhibitors of human tyrosyl-DNA phosphodiesterase 1 (TDP1): qHTS in cells in presence of CPT. Potency, µM (titrated, usually from 46.2 µM), usual class: inhibitors. chicken DT40 Tdp1-/-;hTDP1 cells + 20 nM CPT, ATP luminescence, 48 h. 420,000 tested, 12% active; note: nearly all actives have a fitted effect of over 55% in size
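Cell growth measured by CellTiter-Glo luminescence after a minimum 48 h, 37 C compound exposure with 20 nM CPT in Tdp1-knockout DT40 cells stably expressing hTDP1, seeded 400/well; qHTS titration format.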
HT1080 IDH1KD tx – qHTS for induction of synthetic lethality in tumor cells producing 2HG: qHTS for the HT-1080-IDH1KD cell line. HT-1080 IDH1 knockdown viability, ATP luminescence, 48 h. Potency, µM (highest dose often 46.1 µM), usual class: cytotoxic. 360,000 tested, 2% active. AID 686971, 2013
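In this qHTS, HT-1080 cells depleted of IDH1 are exposed for 48 h at 37 °C to compound titrations. Toxicity is scored from CellTiter-Glo luminescence, with DMSO as full viability and medium alone as none.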
Numbers stand for hits. Unless noted, calls come from the whole dose curve; as a rule, active = well fitted curve in the direction sought with a large enough effect; inconclusive = small, poorly fitted or top-dose-only effect, or another doubt; inactive = no such curve, though single readings can be large; an effect the other way counts as inactive or inconclusive.

`Cc1ccc(NC(=O)c2cc(S(=O)(=O)N3CCc4ccccc43)cn2C)cc1` gave ALOX12 inh inactive, DT40 TDP1 no CPT inconclusive, HT1080-NT tox inactive, IL-1B inflam inh inactive, DT40 TDP1 CPT inconclusive and HT1080 IDH1KD tx inactive.
For CCCCN1C(=O)C(CC(=O)NC(c2ccccc2)c2ccccc2)CC(C(=O)N(C(C)C)C(C)C)=C1C (stereo not drawn) the results were ALOX12 inh inactive, DT40 TDP1 no CPT 20.6µM, HT1080-NT tox inactive, IL-1B inflam inh inactive, DT40 TDP1 CPT 23.1µM and HT1080 IDH1KD tx inactive.
Cc1ccc(NC(=O)c2cc(-c3cccnc3)nc3ccccc23)cc1 was read as ALOX12 inh inactive.
Screening O=C(Cc1c[nH]c2ccccc12)N1CCC2(CC1)CC(OCC1CC1)CCO2 (stereo not drawn) returned ALOX12 inh inactive.
Screening CCC1(C)N=C(N)Nc2nc3cc(C)c(C)cc3n21 (stereo not drawn) returned ALOX12 inh inactive, DT40 TDP1 no CPT 9.2µM, HT1080-NT tox inactive, IL-1B inflam inh inactive, DT40 TDP1 CPT 9.2µM and HT1080 IDH1KD tx inactive.
Screening CN(C)/C=N/c1ncc(C(=O)c2ccccc2)s1 returned ALOX12 inh inactive, DT40 TDP1 no CPT inactive, HT1080-NT tox inactive, IL-1B inflam inh inactive, DT40 TDP1 CPT inactive and HT1080 IDH1KD tx inactive.
`Nc1nc(SCc2ccccc2)c2[nH]cnc2n1` gave ALOX12 inh inactive, DT40 TDP1 no CPT inactive, HT1080-NT tox inactive, IL-1B inflam inh inactive, DT40 TDP1 CPT inactive and HT1080 IDH1KD tx inactive.
CC(C)(C)C1CCc2nc(NC(=O)c3cccc(Cl)c3)sc2C1 (stereo not drawn) was read as ALOX12 inh inconclusive, DT40 TDP1 no CPT 23µM and DT40 TDP1 CPT inconclusive.
`CCN(CC)c1ccc(C=Nc2ccc(N(C)C)cc2)c(O)c1` gave ALOX12 inh inconclusive, DT40 TDP1 no CPT 16µM, HT1080-NT tox inactive, IL-1B inflam inh inactive, DT40 TDP1 CPT inconclusive and HT1080 IDH1KD tx inactive.
CC1=NS(=O)(=O)N(C)C=C1C(=O)OCc1nc(-c2ccc(Cl)cc2)no1 was read as ALOX12 inh inactive.
`O=C1c2ccccc2NC(c2ccccc2OCc2ccccc2)N1Cc1ccco1` (stereo not drawn) gave DT40 TDP1 no CPT 10µM and DT40 TDP1 CPT 11µM.
Screening Cc1ccc(SCC(=O)Nc2ccc(O)c(-c3nc4cc(C)ccc4o3)c2)cc1 returned ALOX12 inh inactive, DT40 TDP1 no CPT 21µM and DT40 TDP1 CPT inconclusive.
Cc1ccc(F)cc1C(=O)Nc1ccn2ccnc2n1 was read as ALOX12 inh inactive.
Cc1cc(CNC(=O)[C@@H]2CCC[C@@H](NCc3nccn3C)CN(C)C(=O)C2)no1 was read as ALOX12 inh inactive.
For CCOC(=O)c1[nH]c(CN2CCN(c3ccc(OC)cc3)CC2)c(C(=O)OCC)c1C the results were ALOX12 inh inactive, DT40 TDP1 no CPT 13µM, HT1080-NT tox inactive, IL-1B inflam inh inactive, DT40 TDP1 CPT inactive and HT1080 IDH1KD tx inconclusive.

Bioassay records deposited in PubChem BioAssay by National Center for Advancing Translational Sciences (NCATS).
